Experimental data: PubChem BioAssay
Where “and” joins values, the source holds several entries; their conditions need not be identical. Identical values can stand only once. Inconclusive results are not listed. Calls of active or inactive are those of the source. Cut-off read from the data, not from the text of the source, unless noted: active = inhibition above about 80%; inactive = the rest.

Legend:
[1] = viability loss in pontine glioma line – cell-based, SU-DIPG-XXV, MIPE5.0, CellTiter-Glo, qHTS, dose response (AID 1347065; cut-off not given, nearly all actives have AC50 up to about 26 µM;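 note: cells exposed to compound for 48 hours before ATP readout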); settings: CellTiter-Glo ATP luminescence
[2] = JHH-DIPG-1 glioma cell viability, MIPE5.0 library, CellTiter-Glo luminescence, qHTS (AID 1347067; cut-off not given, nearly all actives have AC50 up to about 26 µM;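 note: cells exposed to compound for 48 hours before readout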); settings: JHH-DIPG-1 glioma viability, CellTiter-Glo ATP luminescence
[3] = SU-DIPG-XXV glioma cell viability, MIPE5.0 library, qHTS (AID 1347068; cut-off not given, nearly all actives have IC50 up to about 30 µM)
[4] = sensitizers of A549 cells to miR-34 induction, primary screen, imaging, A549 dox-inducible miR-34, nuclei and caspase counts (AID 1347080;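 active = compounds whose cell count with miR-34 switched on is under 0.7 times the count with it off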); settings: A549 miR-34 inducible, Hoechst nuclei count, 48 h
[5] = modifiers of HSF1 nuclear foci, imaging, Selleck Cancer Library (AID 1347162; in the data active = plate-normalised HSF1 focus index below about 0.46); settings: human cells, at 10 µM; SSMD: measured here: HSF1 foci SSMD mean; cell count: measured here: cell number; plate-normalised HSF1 focus index: stronger effect = lower value
[6] = survival rescue of mitochondrial mutant cells in low glucose, primary screen, MELAS cybrids, Rieske KO mouse fibroblasts, CellTiter-Glo (AID 1508586;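 active = mean z-score across replicates of 1.96 or higher in either the MELAS or the Rieske mutant cell line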;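 note: z relative to plate mean and SD of compound and empty wells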)
[7] = target: NAD(+) hydrolase SARM1 (Homo sapiens) (UniProt Q6SZW1); test: SARM1 TIR NADase inhibitors, cell lysate, NAD-Glo luminescence (AID 1508614;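 active = compound whose remaining NAD level is above about 45 nM, limit read from the data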;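 note: higher remaining NAD means stronger inhibition of SARM1 NADase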); settings: SAM-TIR HEK293T lysate NADase, at 1 µM, stronger effect = higher value
[8] = viability rescue of complex I mutant cybrids, primary screen, cell-based, galactose medium, ATP luminescence (AID 1645843;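 active = z-score of at least 1.8 in each of two replicates, scored against plate mean and spread of sample wells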;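 note: positive z means more ATP and so rescue of galactose-driven cybrid death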); settings: complex I mutant cybrid cells, 72 h, stronger effect = higher value
[9] = LFS_MB_P medulloblastoma growth inhibition, cell-based, chromothripsis tumors, cisplatin or BGB combos (AID 1671449); settings: LFS_MB_P medulloblastoma cells;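 note: cells exposed for 96 hours; 0% = vehicle DMSO and 100% = killing by high DMSO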
[10] = HDN33 neuroblastoma growth inhibition, cell-based, chromothripsis tumors, cisplatin or BGB combos (AID 1671450); settings: HDN33 neuroblastoma cells, stronger effect = higher value;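 note: cells exposed to compound for four days; 0% = vehicle DMSO and 100% = cell killing by high DMSO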
[11] = ICB984 medulloblastoma cell growth inhibition, synergistic combos for chromothripsis tumors, cisplatin or BGB combos (AID 1671451; call rule not given here;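 note: cells exposed for 96 hours before readout; 0% = vehicle DMSO and 100% = killing by high DMSO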); settings: ICB984 medulloblastoma cells, drug combinations, stronger effect = higher value
[12] = LFS_MB_1R medulloblastoma cell growth inhibition, synergistic combos for chromothripsis tumors, cisplatin or BGB combos (AID 1671452); settings: LFS_MB_1R medulloblastoma cells, stronger effect = higher value;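 note: cells exposed for 96 hours before readout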
[13] = HTB85 osteosarcoma cell growth inhibition, synergistic combos for chromothripsis tumors, BGB or cisplatin IC20 combos (AID 1671453); settings: HTB85 osteosarcoma cells, drug combinations, stronger effect = higher value;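 note: cells exposed for 96 hours before readout; 0% = vehicle DMSO and 100% = high DMSO killing control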
[14] = CRL2098 osteosarcoma cell growth inhibition, synergistic combos for chromothripsis tumors, BGB or cisplatin IC20 combos (AID 1671454); settings: CRL2098 osteosarcoma cells, drug combinations, stronger effect = higher value;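 note: cells exposed for 96 h before readout; 0% = vehicle DMSO and 100% = killing by high DMSO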
[15] = HD-MB03 medulloblastoma cell growth inhibition, synergistic combos for chromothripsis tumors, BGB or cisplatin IC20 combos (AID 1671455; in the data active = inhibition above about 83%;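 note: 0% = vehicle DMSO and 100% = high DMSO as cytotoxic control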); settings: HD-MB03 medulloblastoma cells, stronger effect = higher value
[16] = SU-DIPG-VI glioma cell viability, MIPE4.0 library, CellTiter-Glo luminescence, qHTS (AID 1347066; cut-off not given, nearly all actives have AC50 up to about 30 µM;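 note: cells exposed to compound for 48 hours before readout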); settings: CellTiter-Glo ATP luminescence
[17] = target: Mitogen-activated protein kinase 7 (Homo sapiens) (UniProt Q13164); test: ERK5 transactivation activators in reporter cells, primary screen, cell-based, HTS (AID 1508626;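 active = luciferase signal above three times the same-plate solvent-only control wells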;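 note: luciferase driven by Gal4-ERK5 fusion binding five Gal4 sites before minimal TATA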); settings: HeLa Gal4-ERK5 transactivation, 18 h, at 5 µM, stronger effect = higher value
[18] = stronger effect = lower value, cell number ratio, induced over uninduced
[19] = measured here: relative caspase fold change +Dox/-Dox
[20] = measured here: total cells with miR-34 induction, stronger effect = lower value
[21] = measured here: total cells without miR-34 induction
[22] = MELAS cybrid survival, CellTiter-Glo 48 h, stronger effect = higher value
[23] = Rieske KO mouse fibroblast survival, CellTiter-Glo 72 h
[24] = measured here: combination with BGB IC40, at 0.05 µM

Sequence of Mitogen-activated protein kinase 7 (Homo sapiens) (Q13164 whole entry, looked up, the tested form may be a part): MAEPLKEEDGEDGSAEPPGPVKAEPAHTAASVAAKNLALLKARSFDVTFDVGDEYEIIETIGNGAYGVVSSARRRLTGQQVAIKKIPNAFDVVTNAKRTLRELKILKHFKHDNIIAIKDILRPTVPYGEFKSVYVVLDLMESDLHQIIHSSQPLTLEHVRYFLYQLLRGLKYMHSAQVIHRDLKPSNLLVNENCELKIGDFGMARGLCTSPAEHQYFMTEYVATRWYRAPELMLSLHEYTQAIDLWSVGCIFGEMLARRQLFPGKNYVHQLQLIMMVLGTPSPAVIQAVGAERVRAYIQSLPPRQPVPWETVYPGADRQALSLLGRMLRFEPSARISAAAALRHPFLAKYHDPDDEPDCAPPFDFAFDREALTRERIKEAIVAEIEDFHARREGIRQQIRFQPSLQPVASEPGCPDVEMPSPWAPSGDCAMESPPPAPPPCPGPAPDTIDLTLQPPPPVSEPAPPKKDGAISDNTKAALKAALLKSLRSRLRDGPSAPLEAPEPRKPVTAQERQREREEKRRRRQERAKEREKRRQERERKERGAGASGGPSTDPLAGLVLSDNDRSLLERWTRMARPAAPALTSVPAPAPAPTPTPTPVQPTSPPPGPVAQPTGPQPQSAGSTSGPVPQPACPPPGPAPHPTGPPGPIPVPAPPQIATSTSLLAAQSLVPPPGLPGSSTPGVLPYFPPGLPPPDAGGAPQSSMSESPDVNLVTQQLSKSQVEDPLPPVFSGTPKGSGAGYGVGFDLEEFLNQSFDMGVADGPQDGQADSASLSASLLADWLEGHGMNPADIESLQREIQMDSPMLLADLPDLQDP
Sequence of NAD(+) hydrolase SARM1 (Homo sapiens) (Q6SZW1 whole entry, looked up): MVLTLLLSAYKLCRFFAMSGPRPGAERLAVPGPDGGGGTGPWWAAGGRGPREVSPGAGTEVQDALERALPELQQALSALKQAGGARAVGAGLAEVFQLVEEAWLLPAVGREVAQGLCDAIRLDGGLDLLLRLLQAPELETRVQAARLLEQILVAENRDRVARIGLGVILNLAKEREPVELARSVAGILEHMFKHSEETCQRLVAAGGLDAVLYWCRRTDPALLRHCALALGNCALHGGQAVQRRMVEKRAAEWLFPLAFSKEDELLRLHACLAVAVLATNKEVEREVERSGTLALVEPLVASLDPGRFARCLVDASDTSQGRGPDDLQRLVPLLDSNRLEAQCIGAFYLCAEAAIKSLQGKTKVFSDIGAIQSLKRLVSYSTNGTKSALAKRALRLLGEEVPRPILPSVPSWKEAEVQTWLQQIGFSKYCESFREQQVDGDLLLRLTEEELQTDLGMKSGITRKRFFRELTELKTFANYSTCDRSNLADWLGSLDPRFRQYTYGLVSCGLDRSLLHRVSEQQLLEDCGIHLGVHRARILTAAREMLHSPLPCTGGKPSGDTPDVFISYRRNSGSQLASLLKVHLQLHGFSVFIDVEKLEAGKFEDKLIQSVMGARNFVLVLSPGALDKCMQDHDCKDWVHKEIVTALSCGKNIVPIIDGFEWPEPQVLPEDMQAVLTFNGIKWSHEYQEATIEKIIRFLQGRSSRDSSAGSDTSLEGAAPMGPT

CNNCc1ccc(C(=O)NC(C)C)cc1
outcome [1]: inactive
outcome [2]: inactive
outcome [3]: inactive
fold change [4, 18]: 0.927 (inactive) and 0.93 (inactive) and 0.882 (inactive)
fold change [4, 19]: 0.658 and 1.32 and 1.82
cell count [4, 20]: 8930 and 9660 and 9580
cell count [4, 21]: 9640 and 10400 and 10900
SSMD [5]: 2.76
cell count [5]: 7850
plate-normalised HSF1 focus index [5]: 1.17 (inactive)
z-score [6, 22]: -0.384 (inactive) and 0.576 (inactive)
z-score [6, 23]: -1.08 and 0.362
remaining NAD [7]: 10 nM (inactive)
z-score [8]: -0.975 (inactive) and 0.615 (inactive)
inhibition ([9]; at 0.5 µM, stronger effect = higher value): -4.96% (inactive) and -7.28% (inactive)
inhibition ([9]; measured here: combination with BGB IC20, at 0.005 µM): 0.865% and -3.27%
inhibition ([9]; measured here: combination with BGB IC40, at 0.005 µM): 4.15% and 7.38%
inhibition [9, 24]: -4.16% and -2.23%
inhibition ([9]; measured here: combination with cisplatin, at 0.5 µM, stronger effect = higher value): -13.4% and -33.1%
inhibition ([9]; measured here: combination with cisplatin, at 5 µM, stronger effect = higher value): 33.1% and 11.1%
inhibition ([10]; BGB combo, at 5 µM): 11.7% and 16.1%
inhibition ([10]; at 0.5 µM): 10.7% (inactive) and 6.09% (inactive)
inhibition ([10]; cisplatin combo, at 5 µM): 11.5% and 15.1%
inhibition ([10]; measured here: with BGB IC20 combination, at 0.5 µM): 8.82% and -6.43%
inhibition ([10]; measured here: with cisplatin IC20 combination, at 0.5 µM): 7.54% and 20.8%
inhibition ([10]; single agent, at 5 µM): 17.8% and 2.31%
inhibition ([11]; BGB IC20 combo, at 0.005 µM): 9.83% and 1.87%
inhibition ([11]; BGB IC40 combo, at 0.005 µM): -24.6% and -19.9%
inhibition ([11]; BGB IC40 combo, at 0.05 µM): -27.1% and 7.42%
inhibition ([11]; at 0.5 µM): -17.4% (inactive) and -14% (inactive)
inhibition ([11]; cisplatin combo, at 0.05 µM): -31.7% and 4.83%
inhibition ([11]; cisplatin combo, at 0.5 µM): -11.9% and -3.72%
inhibition ([11]; cisplatin combo, at 5 µM): 2.16% and -28.3%
inhibition ([11]; measured here: 5 uM single agent, at 5 µM): 3.31% and -11.8%
inhibition ([12]; at 0.5 µM): 9.11% (inactive) and -17.9% (inactive)
inhibition [12, 24]: 11.1% and -7.89%
inhibition ([12]; measured here: combination with cisplatin, at 0.5 µM): 9.64% and -15.3%
inhibition ([12]; measured here: combination with cisplatin, at 5 µM): -32.2% and -1.85%
inhibition ([13]; at 0.5 µM): -1.94% (inactive) and -4.22% (inactive)
inhibition ([13]; measured here: with BGB IC20, at 0.5 µM): 2.72% and -14.1%
inhibition ([13]; measured here: with BGB IC20, at 5 µM): 4.14% and -30.2%
inhibition ([13]; measured here: with cisplatin IC20, at 0.5 µM): -5.46% and -13.6%
inhibition ([13]; measured here: with cisplatin IC20, at 5 µM): -7.6% and -38.8%
inhibition ([13]; single agent, at 5 µM): 3.42% and -2.23%
inhibition ([14]; at 0.5 µM): 3.58% (inactive) and -35.9% (inactive)
inhibition ([14]; measured here: combination with BGB at IC20, at 0.5 µM): -18.3% and -64.1%
inhibition ([14]; measured here: combination with cisplatin at IC20, at 0.5 µM): -1.94% and -14.9%
inhibition ([15]; at 0.5 µM): 1.99% (inactive) and 3.37% (inactive)
inhibition ([15]; measured here: combo with BGB at IC20, at 0.5 µM): -4.48% and 4.11%
inhibition ([15]; measured here: combo with cisplatin at IC20, at 0.5 µM): 6.48% and 0.786%

CCOC(=O)[C@H](CCc1ccccc1)N[C@@H](C)C(=O)N1CCC[C@H]1C(=O)O
outcome [1]: inactive
outcome [16]: inactive
outcome [2]: inactive
fold change [4, 18]: 0.896 (inactive) and 0.877 (inactive) and 0.886 (inactive)
fold change [4, 19]: 0.827 and 3.26 and 1.44
cell count [4, 20]: 8260 and 11300 and 10300
cell count [4, 21]: 9220 and 12900 and 11600
z-score [6, 22]: -1.03 (inactive) and -0.334 (inactive)
z-score [6, 23]: -0.133 and -0.361
remaining NAD [7]: 10 nM (inactive)
luciferase signal [17]: 64 AU (inactive)
z-score [8]: 0.27 (inactive)

Nc1ncnc2c1ncn2[C@@H]1O[C@H](CO)[C@@H](O)[C@H]1O
outcome [1]: inactive
outcome [16]: inactive
outcome [3]: inactive
fold change [4, 18]: 0.803 (inactive)
fold change [4, 19]: 0.527
cell count [4, 20]: 10400
cell count [4, 21]: 12900
remaining NAD [7]: 10 nM (inactive)
luciferase signal [17]: 112 AU (inactive)

C[N+]1(C)[C@@H]2CC(OC(=O)[C@H](CO)c3ccccc3)C[C@H]1[C@@H]1O[C@@H]12 (some centres not stated)
outcome [1]: inactive
outcome [16]: inactive
outcome [2]: inactive
outcome [3]: inactive
remaining NAD [7]: 10 nM (inactive)
luciferase signal [17]: 32 AU (inactive)
